Assay outcomes from PubChem.
Sampled rows, rich in hits. Any-hit rate of the full collection: about 12%.
Pf growth 96h: Primary qHTS for delayed death inhibitors of the malarial parasite plastid, 96 hour incubation; 320,000 tested, 6.9% active; Potency, µM (doses to about 28.7 µM), most hits filed as inhibitors; P. falciparum luciferase reporter growth, 96 h
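Two-generation exposure (96 h) targets delayed-death phenotype. Reporter parasites carrying integrated firefly luciferase, in red cells at 2% hematocrit and 0.05% parasitemia final, kept at 37 C, 5% CO2; luminescence loss indicates inhibition.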
SARS PLpro yeast: qHTS of Yeast-based Assay for SARS-CoV PLP | 330,000 tested, 0.19% active | AID 485353, 2010 | Potency, µM (doses to about 32.9 µM), hits mostly activators | S. cerevisiae expressing SARS-CoV PLpro, growth rescue; calls by dose curve; also: nearly all actives have a fitted effect of over 55% in size
Pf growth 48h: Primary qHTS for delayed death inhibitors of the malarial parasite plastid, 48 hour incubation; Potency, µM (series often up to 28.7 µM), most hits filed as inhibitors; 310,000 tested, 5.9% active; P. falciparum luciferase growth in erythrocytes, 48 h
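Luciferase-expressing parasites in RBCs, 2% Hct / 0.1% parasitemia final; RPMI 1640 + 0.5% Albumax; 37 C, 5% CO2, one generation; luminescence read-out, lower signal = inhibition.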
AmpC inh detg: qHTS Inhibitors of AmpC Beta-Lactamase (assay with detergent). P00811. AmpC hydrolysis of nitrocefin, absorbance 480 nm, 0.01% Triton. Potency, µM (doses to about 114 µM), usual class: inhibitors. 370,000 tested, 0.041% active. AID 485294, 2010; also: nearly all actives have a fitted effect of over 25% in size
Target sequence (P00811 whole entry, looked up): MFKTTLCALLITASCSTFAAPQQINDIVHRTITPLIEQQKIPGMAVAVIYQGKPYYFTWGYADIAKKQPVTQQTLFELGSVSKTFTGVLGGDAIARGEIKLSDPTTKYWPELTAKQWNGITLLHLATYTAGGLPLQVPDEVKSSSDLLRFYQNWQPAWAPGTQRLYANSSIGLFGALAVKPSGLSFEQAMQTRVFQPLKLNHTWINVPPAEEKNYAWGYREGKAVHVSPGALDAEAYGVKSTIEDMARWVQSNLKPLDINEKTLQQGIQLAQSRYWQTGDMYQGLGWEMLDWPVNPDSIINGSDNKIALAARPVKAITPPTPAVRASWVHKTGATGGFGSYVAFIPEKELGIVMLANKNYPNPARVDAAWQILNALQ
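20 mM phosphate pH 7.0 + 0.01% (detergent screen) or 0.0001% Triton X-100; 5.3 nM AmpC reagent; cpd preinc 15 min RT; nitrocefin (800 uM stock) to start; A480 q20 s × 4 min; Activity was normalised to no-enzyme and no-compound control wells.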
AmpC inh no detg: qHTS Inhibitors of AmpC Beta-Lactamase (assay without detergent); AmpC nitrocefin hydrolysis, absorbance 480 nm, 0.0001% Triton; 330,000 tested, 0.52% active; Potency, µM (series often up to 57.1 µM), most hits filed as inhibitors; also: nearly all actives have a fitted effect of over 20% in size
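20 mM phosphate pH 7.0 + 0.01% (detergent screen) or 0.0001% Triton X-100; 5.3 nM AmpC reagent; cpd preinc 15 min RT; nitrocefin (800 uM stock) to start; A480 q20 s × 4 min; Activity was normalised to no-enzyme and no-compound control wells.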
Sm TGR block: qHTS Assay for the Inhibitors of Schistosoma Mansoni Peroxiredoxins; Schistosoma mansoni thioredoxin glutathione reductase (TGR), Q962Y6; purified TGR, DTNB reduction, TNB absorbance 405 nm; 360,000 tested, 3% active; AID 485364, 2010; Potency, µM (highest dose often 114 µM), actives largely listed as inhibitors; also: nearly all actives have a fitted effect of over 60% in size
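TGR 20 nM + NADPH 100 uM (dispensed conc.), cpd preinc 15 min RT; start with NADPH (500 uM addition) then DTNB (15 mM addition). Kinetic TNB absorbance, 405 nm filter. Four-parameter Hill fit across titration.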
A number is an active result; 0 = inactive; ? = inconclusive; - = not tested or not shown. Unless noted, calls follow the shape of the dose curve; as a rule, active = well fitted curve in the direction sought with a large enough effect; inconclusive = small, poorly fitted or top-dose-only effect, or another doubt; inactive = no such curve, though single readings can be large; an effect the other way counts as inactive or inconclusive.

SMILES	Pf growth 96h	SARS PLpro yeast	Pf growth 48h	AmpC inh detg	AmpC inh no detg	Sm TGR block
CCOC(=O)c1cccc(NC(=O)CCCn2c(C)c3cnn(-c4ccccc4)c(=O)c3c2C)c1	-	-	-	0	-	0
COc1ccc(CCNc2ncnc3c2nnn3C)cc1	-	-	-	0	-	0
Cc1[nH]c2ccccc2c1C(=O)C(=O)NCc1cccs1	0	0	0	0	0	0
COc1ccc(C2=CC3=C(Br)C(=O)C(C)(OC(=O)c4ccc(Cl)nc4)C(=O)C3=CO2)cc1 (stereo not given)	0	0	0	0	0	10µM
CC(/C=N/NC(=O)c1cnccn1)=C\c1ccco1	0	0	0	0	0	28µM
C/C(=N\Nc1nc2ccccc2nc1C)c1ccccc1O	1.17µM	0	?	0	0	0
O=C(NC(=O)c1ccc(F)cc1F)Nc1ccc(Cl)cc1	0	0	5.2µM	0	0	0
CCOC(=O)c1[nH]c(=O)[nH]c1CSCCO	-	0	0	0	0	0
CC1(C)CNc2cc(N)ccc2S1	0	0	0	0	0	?
COc1ccc(-c2cn[nH]c2-c2ccc(OCc3ccc([N+](=O)[O-])cc3)cc2O)cc1	?	0	13µM	0	0	0
CCCCn1c2ccc(C)cc2c2nnc(SCCN3CCCCC3)nc21	?	0	13.1µM	0	0	0
CCOC(=O)c1c(C)[nH]c(CCC(=O)NC(C)c2ccccc2)c1C (stereo not given)	-	-	-	0	-	0
COc1ccc2oc(=O)c(-c3cn4c(n3)sc3cc(F)ccc34)cc2c1	-	-	-	0	-	0
CCO[C@@H]1OC(C(=O)N2CCN(Cc3ccccc3)CC2)=C[C@H](C2CC2)[C@H]1CCCO	?	0	?	0	0	0
N=c1c2c(-c3ccccc3)c(-c3ccccc3)n(Cc3ccco3)c2ncn1Cc1ccccc1	2.6µM	0	-	0	0	0
CCOc1ccc(-c2[nH]ncc2-c2ccc(OC)c(OC)c2)c(O)c1	0	0	?	0	0	0
COc1ccccc1N1CCN(C(=O)c2sc3nc(-c4ccc(F)cc4)cn3c2C)CC1	?	0	?	?	0	0
OC(CN1CCOCC1)Cn1c2ccccc2c2ccccc21 (stereo not given)	0	0	?	0	0	0
COc1ccc(C2c3c(n(C)c4ccccc34)C(=O)N2CC(=O)Nc2cccc(Cl)c2)cc1 (stereo not given)	-	-	-	0	-	0
CCC1(C)Cc2c(sc(NC(=S)NC(=O)c3ccccc3)c2C#N)CO1 (stereo not given)	0	0	0	0	0	?
O=C(Nc1ccc(O)cc1)c1cc2ccccc2c(=O)s1	0	0	0	0	0	0
COc1ccc(CCNC(=O)c2ccc3c(c2)N(Cc2ccc(F)cc2)C(=O)c2ccccc2S3(=O)=O)cc1OC	-	-	-	0	-	0
O=C(Cc1ccc(S(=O)(=O)N2CCOCC2)s1)N1CCN(S(=O)(=O)c2ccc(Cl)cc2)CC1	4.7µM	0	7.4µM	0	0	0
CCOCCCNC(=O)c1cc(Sc2ccc(F)cc2)nc2ccccc12	13.1µM	0	0	0	0	0
CCN(CC)c1ccc(NC(=O)C2CCCC2)cc1	?	0	?	0	0	0
SMILES	Pf growth 96h	SARS PLpro yeast	Pf growth 48h	AmpC inh detg	AmpC inh no detg	Sm TGR block
O=c1c2oc3ccccc3c2n(Cc2ccc(Cl)cc2)c(=O)n1Cc1ccco1	-	-	-	0	-	0
COc1ccc(-c2noc(CSc3nnc(-c4ccncc4)n3-c3ccc(C)c(C)c3)n2)cc1	-	-	-	0	-	0
Cc1cc(C)nc(/N=C(\N)N(Cc2ccccc2)Cc2ccccc2)n1	10µM	0	?	0	0	0
Cc1cc(C)c(/C=N/n2c(C)cc(C)c(C#N)c2=O)c(C)c1	10µM	0	?	0	0	0
O=C(C1=NNCC1c1ccccc1)C1CO1 (stereo not given)	?	0	0	0	0	?
COc1cc(C(=O)N(CCN(C)C)CC2CCCN(Cc3ccccc3F)C2)ccc1C (stereo not given)	0	0	10µM	?	0	0
CCCCNS(=O)(=O)c1ccc2nc(-c3cccnc3)cc(C(=O)NCCCOC(C)C)c2c1	-	-	-	0	-	0
CCn1c(SCC(=O)Nc2ccc(-c3nc4ccc(C)cc4s3)cc2)nnc1-c1ccccc1	13µM	0	0	0	0	0
CC(=O)N1CCCc2cc(S(=O)(=O)N3CCC(C(=O)NCc4ccccc4)CC3)ccc21	-	-	-	0	-	0
C#Cc1ccc([C@@H]2C=C(C(=O)N3CCN(Cc4ccc5c(c4)OCO5)CC3)O[C@H](OCC)[C@H]2CCCO)cc1	0	0	0	0	0	0
CCn1c(/C=C/c2cc(Br)ccc2O)nc2ccccc2c1=O	0	0	0.93µM	0	0	0
CCOc1ccc(-c2nnc(SCC(=O)NC(C)(C)C)nc2-c2ccc(OCC)c(OC)c2)cc1OC	?	0	2.33µM	?	0	0
CNC(=O)c1c(NC(=O)c2ccc(S(=O)(=O)N3CCCCC3C)cc2)sc2c1CCN(C)C2 (stereo not given)	10µM	0	?	0	0	0
Cc1cc(NC(=O)/C=C/c2ccccc2Cl)no1	?	0	?	0	0	0
CC(=O)c1ccc(-n2c(CCC(=O)O)ccc2-c2cccs2)cc1	0	0	0	0	0	0.89µM
COc1ccc(C2CC(=O)C(C3NCCc4ccccc43)=C(O)C2n2cncn2)cc1 (stereo not given)	0	0	17µM	?	0	0
Cc1sc2nc(CN3CCCCC3)nc(Cl)c2c1C	?	0	0	0	0	50.1µM
O=C(CNC(=O)c1ccccc1)NCCc1ccc(O)c(O)c1	0	0	?	0	0	3.2µM
Cn1cc(CNCc2ccc(-n3cccn3)cc2)c(-c2ccccc2F)n1	0	0	0	0	0	-
COc1cccc(Cn2c(C)c(CNCc3ccccc3Cl)c(C(=O)O)c2C)c1	-	-	-	0	-	0
Cc1ccc2c(CC(=O)N(Cc3ccc(N(C)C)cc3)Cc3ccco3)coc2c1C	-	-	-	0	-	0
Cc1ccc(-n2c(=O)[nH]cc(C(=O)N3CCc4ccccc43)c2=O)cc1C	0	0	0	?	10µM	0
CC1(C)OCC(C2CC(c3ccccc3)NS(=O)(=O)O2)O1 (stereo not given)	0	0	0	0	0	0
